Results on 40 compounds are retold here after PubChem BioAssay (EPA / NIEHS).

Records with an inconclusive call do not appear. The source made the active and inactive calls. The calls were made as follows: active = hit-call score of the fitted dose curve at least 0.9, where 1 is the maximum; inconclusive = response in the unintended direction; inactive = score below 0.9.

The target in this experiment is Peroxisome proliferator-activated receptor gamma (Homo sapiens) (UniProt P37231). In words: ATG_PPARg_TRANS: Attagene TRANS-FACTORIAL HepG2 Assay for human Peroxisome Proliferator-activated Receptor-gamma (PPARg) (AID 2283007). The method, then: ATG_TRANS is a cell-based, multiplexed-readout assay that uses HepG2, a human liver cell line, with measurements taken at 24 hours after chemical dosing in a 24-well plate.ATG_PPARg_TRANS is one of 30 assay component(s) measured or calculated from the ATG_TRANS assay. It is designed to make measurements of mRNA induction, a form of inducible reporter, as detected with fluorescence intensity signals by Reverse transcription polymerase chain reaction (RT-PCR) and Capillary electrophoresis technology.Data from the assay component ATG_PPARg_TRANS was analyzed into 1 assay endpoint. This assay endpoint, ATG_PPARg_TRANS, was analyzed in the positive analysis fitting direction relative to DMSO as the negative control and baseline of activity. Using a type of inducible reporter, measures of mRNA for gain-of-signal activity can be used to understand the reporter gene at the transcription factor-level as they relate to the gene PPARG. Furthermore, this assay endpoint can be referred to as a primary readout, because this assay has produced multiple assay endpoints where this one serves a reporter gene function. To generalize the intended target to other relatable targets, this assay endpoint is annotated to the nuclear receptor intended target family, where the subfamily is non-steroidal.
Sequence of Peroxisome proliferator-activated receptor gamma (Homo sapiens) (P37231 whole entry, looked up): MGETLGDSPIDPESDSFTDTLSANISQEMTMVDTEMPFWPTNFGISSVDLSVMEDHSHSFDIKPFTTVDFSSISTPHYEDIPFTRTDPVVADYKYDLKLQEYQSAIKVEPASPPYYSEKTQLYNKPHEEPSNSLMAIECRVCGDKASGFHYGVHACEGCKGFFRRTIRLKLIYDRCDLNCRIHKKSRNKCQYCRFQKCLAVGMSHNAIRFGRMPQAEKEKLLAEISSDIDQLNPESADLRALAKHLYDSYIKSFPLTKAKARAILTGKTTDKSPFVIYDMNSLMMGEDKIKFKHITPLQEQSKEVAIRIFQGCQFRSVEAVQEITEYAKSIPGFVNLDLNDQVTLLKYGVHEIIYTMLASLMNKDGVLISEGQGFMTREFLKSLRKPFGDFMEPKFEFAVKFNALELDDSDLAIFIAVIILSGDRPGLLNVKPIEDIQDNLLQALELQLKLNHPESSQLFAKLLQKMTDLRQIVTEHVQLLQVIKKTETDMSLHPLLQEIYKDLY
Human liver HepG2 cells are transiently transfected with multiple reporter transcription units (MRTUs) in 6-well plates using FuGene 6 reagent (Roche; 3 ml FuGene/1 mg DNA). The MRTU constructs are regulated by a cis-regulating element (promoter). […] A major difference between the CIS and TRANS system is that in CIS activities of endogenous TFs are measured, whereas the TRANS assay evaluates changes in activities of exogenous, chimeric NR-Gal4 proteins. […] At the end of 24 hour incubation, total RNA was isolated using TriZol reagent (Invitrogen). The isolated RNA is then reverse-transcribed using oligo(dT) primer and Mo-MLV reverse transcriptase (Invitrogen) with DNAse I (Ambion) treatment for 30 min. The one-tenth of the produced cDNA was amplified by PCR using Taq DNA polymerase (Invitrogen) and two reporter sequence-specific primers. The PCR products were fluorescently labeled by primer extension with 6-arboxyfluorescein (6-FAM) 5'-labeled reporter sequence-specific primer (2 min at 95 C, 20 s at 68 C and 10 min at 72 C) and these products were digested with 5U of HpaI (New England Biolabs) for 2h at 37 C. The fragments were purified using Qiaquick PCR columns (Qiagen), analyzed on an ABI 3130xL genetic analyzer (Applied Biosystems) with peak positions identified by using a set of X-rhodamine (ROX)-labeled MapMarker1000 molecular weight standards (BioVentures). The raw capillary electrophoresis data was processed using Attagraph software (Attagene).
`CCC(=O)/C=C/C1C(C)=CCCC1(C)C` (stereo not given): the AC50 was 21.4 µM (active).
In the case of `COc1nc(C)nc(N)n1`, the compound was classed as inactive.
The same measure, in the same setting: for `CN1Cc2c(N)cccc2C(c2ccccc2)C1` (stereo not given) the value was “inactive”; for `C[Si](O[Si](C)(C)C)O[Si](C)(C)C`, “inactive”.
Turning to `C[C@H]1C[C@H]2[C@@H]3CCC4=CC(=O)C=C[C@]4(C)[C@@]3(F)[C@@H](O)C[C@]2(C)[C@@]1(O)C(=O)COP(=O)(O)O`, the compound was classed as inactive.
As for `CC(C)Oc1ccccc1O`, the result was inactive.
Regarding `Nc1ccc(F)c([N+](=O)[O-])c1`, the compound was called inactive.
Still for that read-out and setting: the same measure for `CC(C)c1cccc(O)c1`: “inactive”; for `C[C@]12CC[C@H]3[C@@H](CCC4=CC(=O)CC[C@@]43C)[C@@H]1CC[C@@H]2C(=O)CO`: “inactive”.
Regarding `O=C(O)CCSCCC(=O)O`, the call was inactive.
For `CNCCO`, the result was inactive.
Take `Nc1cc(Cl)c(O)c(Cl)c1`: the concentration at half-maximal activity (AC50) was 30 µM (active).
For `CCCC(=O)OCCC(C)CCC=C(C)C` (stereo not given), the AC50 was 31 µM (active).
`CCCCNC(=O)NS(=O)(=O)c1ccc(C)cc1`: the result was inactive.
As for `Fc1c(F)c(F)c(Br)c(F)c1F`, the result was inactive.
For `CCCC(C)C=O` (stereo not given), the compound was classed as inactive.
As to `CC[Si](OC(C)=O)(OC(C)=O)OC(C)=O`, the result was inactive.
Same read-out and setting: the same measure for `CN(C)CCCN`: “inactive”.
Same read-out and setting: the same measure for `CCCCCCCCCCCCN(CCCCCCCCCCCC)CCCCCCCCCCCC`: “inactive”; for `CC1CC(OC(=O)c2ccccc2O)CC(C)(C)C1` (stereo not given): “inactive”.
Consider `CCCCCCCCCCCCSC`, for which the compound was classed as inactive.
Consider `CC1CCC(C(C)CS)CC1S` (stereo not given), for which the AC50 was 41 µM (active).
On to `CC(C)=CCO`, for which the compound was classed as inactive.
As for `CC(CC(C)(C)C)CC(C)(C)CC(C)(C)C` (stereo not given), the result was inactive.
Still for that read-out and setting: the same measure for `COc1cc2ncnc(Nc3cccc(Cl)c3)c2cc1OC`: “inactive”; for `O=C(O)c1cccc(C(F)(F)F)c1`: “inactive”; for `CC(=O)Nc1ccc(CC(=O)O)cc1`: “inactive”.
Same read-out and setting: for `C#C[C@]1(O)CC[C@H]2[C@@H]3CCC4=Cc5oncc5C[C@]4(C)[C@H]3CC[C@@]21C` the value was “inactive”; for `CC(=O)[C@H]1CC[C@H]2[C@@H]3CC=C4C[C@@H](O)CC[C@]4(C)[C@H]3CC[C@]12C`, “inactive”.
Consider `O=C(O)CCCCCCCC(=O)O`, for which the compound was called inactive.
Still for that read-out and setting: the same measure for `CCCCCCOC(=O)CCCCC`: “inactive”.
For `c1ccc(CCCc2ccccn2)cc1`, the AC50 is 50.7 µM (active).
For `O=C1CCCCCCCCCCOCCCCO1`, the AC50 is 59.3 µM (active).
In the case of `CCCOCC(C)O` (stereo not given), the call was inactive.
The same measure, in the same setting: the same measure for `CCCCCC(=O)OCCc1ccccc1`: “inactive”; for `CCN(CC)c1ccc(C(=C2C=CC(=[N+](CC)CC)C=C2)c2ccc(S(=O)(=O)O)cc2S(=O)(=O)[O-])cc1`: “inactive”.
With `CC(=O)C=CC1=C(C)CCCC1(C)C`, the half-maximal activity concentration (AC50) is 14.1 µM (active).
As for `CC(C)C[C@H]1C(=O)N2CCC[C@H]2[C@]2(O)O[C@](NC(=O)[C@@H]3C=C4c5cccc6[nH]c(Br)c(c56)C[C@H]4N(C)C3)(C(C)C)C(=O)N12`, the compound was classed as inactive.
With `Clc1nc(C(Cl)(Cl)Cl)c(Cl)c(Cl)c1Cl`, the half-maximal activity concentration (AC50) was 1.45 µM (active).
As for `CCC(C)CCCC(C)(C)O` (stereo not given), the outcome was inactive.
